Some test systems named below: T-47D breast; BT-549 breast; MDA-MB-435 melanoma; SW-620 colon; MCF7 breast; HCT-116 colon; HCC-2998 colon; KM12 colon.
Holding throughout (test): NCI-60 one-dose screen, 48 h (100 = growth as untreated, 0 = no growth, -100 = all killed)
Conditions in all cases: 10 µM unless noted

Compounds without any hit were thinned out: in the full panel of roughly 83,000, 20% have a hit.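 Percent growth is the endpoint: 0 to 100 indicates growth inhibition (40 means 60% inhibition), 0 means no net growth, and negative values indicate cell death.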 A number with no mark means an inactive call. Active and inactive are the calls of the source. How the source made its calls: active means growth percent below 10; inactive means the rest.

As for `Nc1nc(N)nc(NCc2ccccc2)n1`, the growth in the test on T-47D breast is 98.2%; in the test on BT-549 breast it was 106%; in the test on MDA-MB-435 melanoma, 112%; in the test with SW-620 colon it was 112%; in the test on MCF7 breast, 95.8%; with HCT-116 colon it was 106%. Also, the growth in the test with HCC-2998 colon is 94.7%; in the test with KM12 colon it was 104%.

For `O=C(O)C(/C=C/c1ccco1)=N\Nc1nc(-c2ccc(Cl)cc2)cs1`, the growth with T-47D breast is 66.6%; in the test on BT-549 breast, 63.8%; with MDA-MB-435 melanoma, 45.7%; in the test on SW-620 colon, 71.5%; in the test on MCF7 breast, 71.9%; with HCT-116 colon, 26.3%. In addition, the growth in the test on HCC-2998 colon was 49%; in the test on KM12 colon, 62.2%.

For `COc1cc(-c2cc(=O)oc3cc(O)ccc23)cc(OC)c1OC`, the growth with T-47D breast was 83.5%; in the test on BT-549 breast it was 97.4%; with MDA-MB-435 melanoma it was 100%; in the test with SW-620 colon, 96%; with MCF7 breast, 94%; with HCT-116 colon it was 86.5%. Besides, the growth in the test on HCC-2998 colon is 100%; in the test on KM12 colon it was 85.7%.

Take `CCCCCCCCOc1ccc(/C=N/Nc2cc(C)nc3ccc(Cl)cc23)cc1`: the growth in the test with T-47D breast was 56%; with BT-549 breast it was 111%; with MDA-MB-435 melanoma, -19.8% (active); with SW-620 colon it was -70.4% (active); in the test with MCF7 breast, -69.7% (active); in the test on HCT-116 colon, -69.9% (active). The growth is -58.6% (active) with HCC-2998 colon and -72.9% (active) in the test with KM12 colon.

With `COc1cc(C2CC(c3cccc(Nc4ccncc4)c3)=NN2c2ccc(Cl)cc2)cc(OC)c1OC` (stereo not drawn), the growth in the test on T-47D breast is 71.3%; in the test with BT-549 breast, 107%; in the test with MDA-MB-435 melanoma, -88.3% (active); in the test on SW-620 colon, -66.6% (active); in the test with MCF7 breast, -36.1% (active); in the test with HCT-116 colon, 105%. Besides, the growth with HCC-2998 colon is -36.2% (active); with KM12 colon, -74.5% (active).

In the case of `CCCCN(CCCC)CCc1c(C)cc(C)c(CCN(CCCC)CCCC)c1O`, the growth is 5.78% (active) in the test with T-47D breast; 43.3% with BT-549 breast; 17.1% in the test with MDA-MB-435 melanoma; 24.1% in the test on SW-620 colon; 12.8% with MCF7 breast; 6.6% (active) in the test with HCT-116 colon. For the same molecule, the growth with HCC-2998 colon was 19.6%; in the test on KM12 colon, 41.4%.

Regarding `CC1CCN(C(=O)OCc2nc3nc(Cl)nc(N4CCOCC4)c3[nH]2)CC1`, the growth in the test with T-47D breast was -61.6% (active); with BT-549 breast, -66% (active); in the test with MDA-MB-435 melanoma it was -76.5% (active); in the test with SW-620 colon, -55.6% (active); in the test with MCF7 breast it was -18.9% (active); in the test with HCT-116 colon, -74.1% (active). Moreover, the growth in the test with HCC-2998 colon was 2.05% (active); in the test on KM12 colon it was 9.43% (active).

As to `CC(C)(C)OC(=O)N1C/C(=C\c2ccoc2)C(=O)/C(=C/c2ccoc2)C1`, the growth was 82.4% in the test on T-47D breast; 102% with BT-549 breast; 98.2% in the test on MDA-MB-435 melanoma; 56.8% in the test on SW-620 colon; 20.5% with MCF7 breast; 21.7% in the test with HCT-116 colon. Further, the growth with HCC-2998 colon is 98.9%; with KM12 colon it was 88.8%.

For `CCCCCCCCCCCCCCCC(=O)OC[C@@]1(O)C[C@@]23CC[C@@H]4C(C)(C)[C@H](O)CC[C@@]4(C)[C@@H]2CC[C@H]1C3`, the growth with T-47D breast is 98.1%; in the test with BT-549 breast, 91.5%; in the test with MDA-MB-435 melanoma it was 108%; with SW-620 colon, 110%; with MCF7 breast it was 97%; in the test on HCT-116 colon, -67% (active). Further, the figures for the growth with HCC-2998 colon and in the test with KM12 colon were 107% and 108%, respectively.

As to `O=C(OCc1nc2nc(Cl)nc(N3CCOCC3)c2[nH]1)n1ccnc1`, the growth in the test on T-47D breast is -49.2% (active); with BT-549 breast it was 9.52% (active); with MDA-MB-435 melanoma it was -55.1% (active); in the test with SW-620 colon, -59.1% (active); in the test on MCF7 breast, 4.72% (active); in the test on HCT-116 colon it was -82.4% (active). For the same molecule, the growth is 65.3% in the test on HCC-2998 colon and 13.7% with KM12 colon.

With `COc1ccccc1-c1c(-c2ccc(Cl)cc2)c2cc3c(cc2[nH]c1=O)OCCO3`, the growth is 66% with T-47D breast; 67.7% with BT-549 breast; 65.2% with MDA-MB-435 melanoma; 93.7% in the test with SW-620 colon; 42% in the test with MCF7 breast; 47.7% with HCT-116 colon. Moreover, the growth is 83.7% in the test on HCC-2998 colon and 63.8% in the test on KM12 colon.

Regarding `C=C(C)[C@H]1CC/C(C)=C/CC[C@]2(C)O[C@H]2CC/C(COC(=O)[C@@H](OC(C)=O)[C@H](NC(=O)c2ccccc2)c2ccccc2)=C\[C@@H]1O`, the growth was 73.6% in the test on T-47D breast; 97.1% with BT-549 breast; 92.3% with MDA-MB-435 melanoma; 105% in the test on SW-620 colon; 81.2% with MCF7 breast; 89.6% in the test on HCT-116 colon. The growth with HCC-2998 colon is 96.5%; in the test on KM12 colon, 99.6%.

Regarding `CC(C)Cc1ccc(C(C)C(=O)NCc2ccc(Cn3c(=O)sn(-c4ccc(Cl)cc4)c3=O)cc2)cc1` (stereo not drawn), the growth in the test on T-47D breast is 54.9%; with BT-549 breast it was 95.1%; in the test on MDA-MB-435 melanoma, 84.8%; with SW-620 colon, 59.8%; with MCF7 breast, 66.9%; with HCT-116 colon, 75.6%. The growth in the test with HCC-2998 colon is 96.2%; in the test on KM12 colon, 69.8%.

Consider `NC(=O)c1ncn(C2OC(CO)C(O)C2O)n1` (stereo not drawn), for which the growth was 84.6% with T-47D breast; 96.8% in the test with BT-549 breast; 107% with MDA-MB-435 melanoma; 70.9% with SW-620 colon; 80.8% with MCF7 breast; 57.5% in the test with HCT-116 colon. For the same molecule, the growth with HCC-2998 colon is 92.8%; with KM12 colon, 98.3%.

For `O=C(N=Nc1c(O)[nH]c2ccc(F)cc12)c1cc2ccccc2[nH]1`, the growth is 88.2% in the test with T-47D breast; 90.2% in the test with BT-549 breast; 99.6% with MDA-MB-435 melanoma; 105% in the test with SW-620 colon; 90.1% with MCF7 breast; 93.5% with HCT-116 colon. Besides, the growth in the test with HCC-2998 colon is 100%; in the test on KM12 colon, 102%.

As to `Nc1nc(SN=Nc2ccc(S(N)(=O)=O)cc2)c2[nH]cnc2n1`, the growth in the test on T-47D breast is 23.8%; in the test with BT-549 breast, 36%; in the test with MDA-MB-435 melanoma it was 7.71% (active); in the test on SW-620 colon, 19.2%; in the test with MCF7 breast, 7.59% (active); with HCT-116 colon, 12.3%. The growth in the test with HCC-2998 colon is 5.53% (active); in the test on KM12 colon, 5.31% (active).

(Values after PubChem BioAssay (NCI).)
